# Measured values published in PubChem BioAssay (Tox21).
# Records with an inconclusive call do not appear. Where a call stands in place of a potency, no number is given. The source made the active and inactive calls. Calls come from the whole dose curve; as a rule, active = well fitted inhibition curve with a large enough effect in the repeat runs; inconclusive = weak or mixed curves; inactive = flat fitted curve, though single readings scatter.
# Target: Voltage-gated inwardly rectifying potassium channel KCNH2 (Homo sapiens) (UniProt Q12809)
# Sequence (Q12809 whole entry, looked up): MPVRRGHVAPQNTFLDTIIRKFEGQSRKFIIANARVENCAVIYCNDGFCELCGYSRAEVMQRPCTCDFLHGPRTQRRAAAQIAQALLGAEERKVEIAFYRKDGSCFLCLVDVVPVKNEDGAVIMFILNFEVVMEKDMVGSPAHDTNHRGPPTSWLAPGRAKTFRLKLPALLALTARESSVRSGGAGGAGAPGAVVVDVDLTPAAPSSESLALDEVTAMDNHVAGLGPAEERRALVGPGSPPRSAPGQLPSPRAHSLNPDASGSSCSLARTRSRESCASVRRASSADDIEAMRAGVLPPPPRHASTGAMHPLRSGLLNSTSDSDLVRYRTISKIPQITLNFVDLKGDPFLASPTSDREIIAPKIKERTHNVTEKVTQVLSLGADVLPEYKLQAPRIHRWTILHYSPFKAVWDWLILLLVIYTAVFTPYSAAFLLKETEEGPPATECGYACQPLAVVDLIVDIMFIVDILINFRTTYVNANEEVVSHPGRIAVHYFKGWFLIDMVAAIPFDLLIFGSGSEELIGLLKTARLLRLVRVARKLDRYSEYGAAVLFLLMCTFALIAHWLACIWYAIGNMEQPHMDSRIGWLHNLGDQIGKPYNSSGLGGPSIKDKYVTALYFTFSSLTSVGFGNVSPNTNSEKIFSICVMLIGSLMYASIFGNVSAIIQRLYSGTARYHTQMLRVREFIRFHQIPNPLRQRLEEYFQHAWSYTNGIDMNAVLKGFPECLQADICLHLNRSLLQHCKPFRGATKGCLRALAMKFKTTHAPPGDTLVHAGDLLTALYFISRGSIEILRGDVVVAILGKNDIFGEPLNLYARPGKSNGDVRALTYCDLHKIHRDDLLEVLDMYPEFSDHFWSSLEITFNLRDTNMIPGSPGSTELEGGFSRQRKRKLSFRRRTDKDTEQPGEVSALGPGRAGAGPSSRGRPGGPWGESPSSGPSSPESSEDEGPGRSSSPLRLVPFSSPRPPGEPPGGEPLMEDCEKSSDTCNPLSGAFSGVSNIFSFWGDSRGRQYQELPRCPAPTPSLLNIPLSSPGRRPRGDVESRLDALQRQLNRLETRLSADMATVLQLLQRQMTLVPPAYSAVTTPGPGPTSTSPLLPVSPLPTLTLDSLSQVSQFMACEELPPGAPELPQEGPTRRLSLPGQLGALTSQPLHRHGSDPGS
# Test: Human Ether-a-go-go-Related Gene (hERG) channel small molecule antagonists: fluorescence cell-based qHTS assay (AID 1671200); note: nearly all actives have a fitted effect of over 50% in size
# Conditions: hERG-U2OS cells, FluxOR thallium flux fluorescence; series mostly up to 76.8 µM
# From the text: National Center for Advancing Translational Sciences [NCATS]
# U.S. Environmental Protection Agency [EPA]
# National Institutes of Environmental Health Sciences [NIEHS]
# National Toxicology Program [NTP]
# U.S. Food and Drug Administration [FDA]
# Mutations in the hERG channel cause Long QT (LQT) syndrome. LQT syndrome is a cardiac disorder which can cause ventricle arrhythmia and sudden death. Additionally, compounds which block the hERG channel can cause acquired LQT syndrome. Several FDA approved drugs have been removed from the market due to their hERG blocking activity. A cell-based hERG channel inhibition assay can be used to screen chemical compounds that inhibit hERG channel. This assay measures hERG channel activity using thallium ions as surrogate ions to measure potassium into the cells.
# Tox21 Assay Protocol Summary:
# hERG-U2OS cells were resuspended in culture medium and dispensed into 1536-well, black wall/clear-bottom plates at 1000cells/well/3uL using a Multidrop Combi dispenser (Thermo Fisher, Waltham, MA). After plates were incubated at 37 C overnight, 3 uL of Loading Buffer provided by FluxOR II Potassium Ion Channel Assay kit (Thermo, Carlsbad, CA) was added to each well. The assay plates were then incubated at room temperature in the dark for 1h. […] After the assay plates were incubated at room temperature for 10 min, 1 uL of Stimulus Buffer provided by FluxOR II Potassium Ion Channel Assay kit was added into each well and fluorescence intensity (480nm excitation/540nm emission) was continuously measured for 2 min at 1 second intervals using a Functional Drug Screening System (FDSS) 7000EX kinetic plate reader (Hamamatsu, Japan).
row,Compound,Potency
1,ClCOCCl,inactive
2,C[C@H]1CCCC(=O)CCC/C=C/c2cc(O)cc(O)c2C(=O)O1,inactive
3,COc1ccc(C=O)cc1O,inactive
4,CCOc1cc(OP(=S)(OC)OC)nc(CC)n1,inactive
5,O=C(Cl)C(Cl)(Cl)Cl,inactive
6,CCC(C)(C#N)N=NC(C)(C#N)CC (stereo not given),inactive
7,BrCC1CO1 (stereo not given),inactive
8,COc1cccc([C@@]2(O)CCCC[C@@H]2CN(C)C)c1,inactive
9,C/C=C/CC#N,inactive
10,CCC1(c2ccccc2)CCC(=O)NC1=O (stereo not given),inactive
11,C=CCN1CC[C@]23CCCC[C@H]2[C@H]1Cc1ccc(O)cc13,inactive
12,COC(=O)[C@@H](N)CCCN/C(N)=N/[N+](=O)[O-],inactive
13,CCC1(CC)C(=O)C=CNC1=O,inactive
14,CCCN1CCC[C@@H]2Cc3nc(N)ncc3C[C@H]21,inactive
15,NNC(N)=O,inactive
16,OCC(Cl)CCl (stereo not given),inactive
17,Oc1ccc(Cc2ccc(O)cc2)cc1,inactive
18,O=C(Cl)c1ccccc1,inactive
19,Cn1c(N)nc2c3cccnc3ccc21,inactive
20,CN(C)C1CCCCC1,inactive

row,Compound,Potency
1,CCOP(=S)(OCC)Oc1ccc(Cl)cc1Cl,inactive
2,COc1ccccc1OC,inactive
3,C/C(=N\NC(=O)Nc1cc(F)cc(F)c1)c1ncccc1C(=O)O,inactive
4,ClC1=C(Cl)C2(Cl)C(CBr)CC1(Cl)C2(Cl)Cl (stereo not given),inactive
5,CC(=O)CN(CC(C)=O)N=O,inactive
6,CC(C)(C)C(=O)C(Cl)Cl,inactive
7,C[C@H](CN1CCOCC1)C(C(=O)N1CCCC1)(c1ccccc1)c1ccccc1,inactive
8,CCN(CCO)CCn1c(Cc2ccccc2)nc2c1c(=O)n(C)c(=O)n2C,inactive
9,C=CCCC#N,inactive
10,O=[N+]([O-])c1cccc(CCl)c1,inactive
11,CC(C)N(Cc1ccccc1)C(=O)C(C)(C)C,inactive
12,C[C@]12C=CC(=O)C=C1CC[C@@H]1[C@@H]2CC[C@@]2(C)[C@H]1CC[C@]2(C)O,inactive
13,CCC(=O)OC1(c2ccccc2)CCN(C)CC1,inactive
14,O=C1CC(=O)NC(=O)N1,inactive
15,CN(C)C(=O)Oc1cc(OC(=O)N(C)C)cc(C(O)CNC(C)(C)C)c1 (stereo not given),inactive
16,O=C(NC(=O)c1c(F)cccc1F)Nc1cc(Cl)c(F)c(Cl)c1F,inactive
17,CCOC(=O)CCl,inactive
18,S=C=S,inactive
19,CC(O)CCl (stereo not given),inactive
20,c1cncc([C@@H]2CCCCN2)c1,inactive
